Laboratory results reported in PubChem BioAssay (NCI).
This is part of a sample that, as a whole, favours compounds with a hit. Of some 83,000 tested, about 20% had one in any assay.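 Each cell line was grown in a 96-well plate and treated with one concentration of compound for 48 hours. Values below 10 were considered active.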 A number with no mark means an inactive call. Active and inactive are the calls of the source.

Key:
Assay in all cases: NCI-60 one-dose screen, 48 h (100 = growth as untreated, 0 = no growth, -100 = all killed)
Settings in all cases: 10 µM unless noted
[1] = system: NCI-H23 lung
[2] = system: NCI-H226 lung
[3] = system: NCI-H322M lung
[4] = system: HOP-62 NSCLC
[5] = system: NCI-H460 lung
[6] = system: HOP-92 NSCLC
[7] = system: NCI-H522 lung
[8] = system: A549/ATCC NSCLC
[9] = system: 786-0 renal
[10] = system: COLO 205 colon
[11] = system: DU-145 prostate
[12] = system: K-562 leukemia
[13] = system: MALME-3M melanoma
[14] = system: MDA-MB-231 breast
[15] = system: RXF 393 renal
[16] = system: SF-268 CNS
[17] = system: SF-295 CNS
[18] = system: SF-539 CNS
[19] = system: UACC-257 melanoma
[20] = system: M14 melanoma

## CCC1(NC(=O)c2cc(F)c(F)c(F)c2F)C(=O)NC(=O)N(C(C)C)C1=O (stereo not given)
[1]
  growth: 47%
[2]
  growth: 139%
[3]
  growth: 90.2%
[4]
  growth: 101%
[5]
  growth: 99.7%
[6]
  growth: 79.9%
[7]
  growth: -5.62% (active)
[8]
  growth: 75.9%
[9]
  growth: 101%
[10]
  growth: 141%
[11]
  growth: 143%
[12]
  growth: -26.7% (active)
[13]
  growth: 90.4%
[14]
  growth: 81.5%
[15]
  growth: 79.8%
[16]
  growth: 114%
[17]
  growth: 107%
[18]
  growth: 97.5%
[19]
  growth: 70.4%
[20]
  growth: 50%

## O=C(O)c1ccccc1N(CCO)CCCl
[1]
  growth: 99%
[2]
  growth: 102%
[3]
  growth: 90.3%
[4]
  growth: 95.1%
[5]
  growth: 111%
[6]
  growth: 79.3%
[7]
  growth: 93.3%
[8]
  growth: 98.1%
[9]
  growth: 107%
[10]
  growth: 100%
[11]
  growth: 103%
[12]
  growth: 100%
[13]
  growth: 87.1%
[14]
  growth: 112%
[15]
  growth: 102%
[16]
  growth: 103%
[17]
  growth: 99.8%
[18]
  growth: 84.6%
[19]
  growth: 99%
[20]
  growth: 96%

## CCC(=O)C(CC(C)N1CCCCCC1)(c1ccccc1)c1ccccc1 (stereo not given)
[1]
  growth: 91.6%
[2]
  growth: 92.6%
[3]
  growth: 84.7%
[4]
  growth: 85.6%
[5]
  growth: 103%
[6]
  growth: 65.9%
[7]
  growth: 83%
[8]
  growth: 87.8%
[9]
  growth: 87.4%
[10]
  growth: 93%
[11]
  growth: 102%
[12]
  growth: 82.6%
[13]
  growth: 93.6%
[14]
  growth: 92.4%
[15]
  growth: 129%
[16]
  growth: 104%
[17]
  growth: 89.7%
[18]
  growth: 98.6%
[19]
  growth: 100%
[20]
  growth: 98.1%
